“And” between values parts separate entries of the source, which are not always exact repeats. Equal values may be shown once. Measured potencies and affinities stand elsewhere.
Key:
Staphylococcus aureus = settings: Concentration 32 ug.mL-1, ASSAY_TEST Inhibition of Bacterial Growth, detection method Absorption (OD600), MEDIA CAMHB, plate type 384well, NBS, CORNING #3640, time 18 hr
Escherichia coli = settings: Concentration 32 ug.mL-1, ASSAY_TEST Inhibition of Bacterial Growth, detection method Absorption (OD600), MEDIA CAMHB, plate type 384well, NBS, CORNING #3640, time 18 hr

| SMILES | Inhibition (Staphylococcus aureus) [%] | Inhibition (Escherichia coli) [%] | Inhibition (Staphylococcus aureus; 32 ug/mL) | Inhibition (Escherichia coli; 32 ug/mL) |
| --- | --- | --- | --- | --- |
| N#Cc1c(N)nc2[nH]nc(N)c2c1-c1ccccc1 | 40.83 | -6.5 |  |  |
| Cc1[nH]nc2c1C(c1cccc([N+](=O)[O-])c1)C(C#N)=C(N)O2 (configuration not stated) | 7.57 | 4.04 |  |  |
| N#Cc1c(Cl)nc(Cl)c(C#N)c1-c1ccccc1 | 37.97 | -3.96 |  |  |
| CCOC(=O)c1cc(C#N)c(N)nc1C | 8.2 | -11.35 |  |  |
| COc1ccc(-c2cc(-c3cc4ccccc4nc3Cl)cc(=O)[nH]2)cc1 | 22.93 | -12.6 |  |  |
| C#CCN1CCc2nc3nc(NC4CCN(Cc5ccccc5)CC4)c(C#N)cc3c(N)c2C1 | 26.68 | -8.32 |  |  |
| C#CCN(C)c1nc(NCCCC2CCN(Cc3ccccc3)CC2)c(C#N)cc1C#N | 1.12 | -10.35 |  |  |
| C#CCN(C)Cc1cc2cc(O)ccc2n1C.Cl | 21.22 | -11.62 |  |  |
| CC1=C(CO)C(c2ccc(C#N)cc2)C(C#N)=C(N)O1 (configuration not stated) | 9.52 | 17.18 |  |  |
| Nc1c2c(nc3c1C(c1ccc([N+](=O)[O-])cc1)c1ccc4ccccc4c1O3)CCCC2 (configuration not stated) | -9.37 | -12.22 |  |  |
| COc1ccccc1C1c2ccc3ccccc3c2Oc2nc3c(c(N)c21)CCCC3 (configuration not stated) | 0.62 | 3.02 |  |  |
| COc1ccc2c(c1)cc(CN)n2C | 13.26 | 5.66 |  |  |
| CCOC(=O)c1c(C)nc2nc3c(c(N)c2c1-c1ccc(OC)cc1)CCCCCC3 | 3.19 | -20.4 |  |  |
| N#Cc1cc(C#N)c(NC2CCN(Cc3ccccc3)CC2)nc1N |  |  | 23.9% and 14.84% | -6.37% and -14.46% |
| C#CCN(C)c1nc(Cl)c(C#N)c(-c2ccccc2)c1C#N | 13.59 | -10.42 |  |  |
| Cl.NC1(C(=O)O)CC1c1ccccc1 (configuration not stated) | 12.81 | 11.66 |  |  |
| CCOC(=O)c1c(C)nc(/N=N/c2nc(C)c(C(=O)OCC)c(-c3ccccc3)c2C#N)c(C#N)c1-c1ccccc1 | 11.27 | 6.76 |  |  |
| CCOC(=O)C1=C(C)OC(N)=C(C#N)C1c1ccc(OC)cc1 (configuration not stated) | 9.52 | -2.05 |  |  |
| C=CCNc1[nH]c2ccc(O)cc2c1C#N | 32.95 | -4.66 |  |  |
| CCOC(=O)C1=C(C)OC(N)=C(C#N)C1c1ccc(OC)c(OC)c1 (configuration not stated) | 21.72 | -10.4 |  |  |
| OCc1cc2ccccc2[nH]1 | 39.41 | -0.49 |  |  |

| SMILES | Inhibition (Staphylococcus aureus) [%] | Inhibition (Escherichia coli) [%] | Inhibition (Staphylococcus aureus; 32 ug/mL) | Inhibition (Escherichia coli; 32 ug/mL) |
| --- | --- | --- | --- | --- |
| Nc1ccccc1C(=O)N/N=C/c1c[nH]c2ccccc12 | 7.31 | 5.27 |  |  |
| C=C1CN(C)c2ncc(C#N)c(=N)n21 | 2.81 | -21.82 |  |  |
| COC(=O)C(=Cc1ccc([N+](=O)[O-])cc1)NC(=O)c1ccccc1 | 7.69 | 6.65 |  |  |
| N#CC1=C(Cl)Oc2c(ccc3ccccc23)C1c1ccccc1[N+](=O)[O-] (configuration not stated) | 15.73 | -14.23 |  |  |
| N#Cc1c(N)nc(NCCC2CCN(Cc3ccccc3)CC2)c(C#N)c1-c1ccccc1 | 34.16 | -9 |  |  |
| CC1Cc2ccccc2N1/N=C/c1ccccc1 (configuration not stated) | -5.3 | -3.55 |  |  |
| C=CCNCc1cc2cc(OCCCC3CCN(Cc4ccccc4)CC3)ccc2[nH]1.O.O=C(O)C(=O)O.O=C(O)C(=O)O | 13.83 | -23.08 |  |  |
| Cn1ccnc1C1c2ccc3ccccc3c2Oc2nc3c(c(N)c21)CCCCC3 (configuration not stated) | 17.85 | -12.42 |  |  |
| O=Cc1cc2ccccc2nc1Cl | 19.39 | 16.87 |  |  |
| NC1(C(=O)O)CC1c1ccc2c(c1)OCO2 (configuration not stated) | -7.05 | -7.79 |  |  |
| C#CCN(C)c1nc(OC)c(C#N)cc1C#N | 10.54 | -19.1 |  |  |
| C#CCNc1nc(NCCCC2CCN(Cc3ccccc3)CC2)c(C#N)cc1C#N.Cl | -16.88 | -13.89 |  |  |
| COC(=O)C(=Cc1ccccc1)NC(=O)c1ccccc1 | 11.82 | 6.08 |  |  |
| C#CCNc1ncccn1 | 40.44 | -0.02 |  |  |
| Cn1ccnc1C1c2ccc3cccnc3c2Oc2nc3c(c(N)c21)CCC3 (configuration not stated) | 14.96 | -15.51 |  |  |
| Cc1nc2c3cnn(-c4ccccc4)c3ncn2n1 | 15.5 | 11.4 |  |  |
| O=C(COc1ccc2ccccc2c1)N/N=C/c1c[nH]c2ccccc12 | 3.21 | 6.84 |  |  |
| CCOC(=O)c1cc2cc(O)ccc2n1C(=O)OC(C)(C)C | 5.1 | 10.33 |  |  |
| C=C1CN(C)c2c(C#N)c(-c3ccccc3)c(C#N)c(=O)n21 | 8.64 | -1.97 |  |  |
| N#Cc1cc(C#N)c(NCCCC2CCN(Cc3ccccc3)CC2)nc1N | 49.11 | -3.28 |  |  |

— ChEMBL document CHEMBL4513135, “CO-ADD screening of IQOG CSIS (Spain) compounds”
